High-throughput results: PubChem BioAssay, National Center for Advancing Translational Sciences (NCATS)
FEN1 inhibitor – inhibitors of human flap endonuclease 1. P39748. Recombinant FEN1 flap cleavage, fluorescence, 15 min. 0.35% of 390,000 active. Potency, µM (titrated, usually from 114 µM), most hits filed as inhibitors; further: nearly all actives have a fitted effect of over 65% in size
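Recombinant FEN1 (10 nM) was preincubated with pin-transferred compounds for 15 min at room temperature, then flap DNA substrate (50 nM final) was added. Plates were read at 0 and 15 min, and normalized concentration–response data were fitted to a four-parameter Hill equation.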
Pol kappa inh – blocks human DNA polymerase kappa activity; Q9UBT6; purified Pol kappa, fluorescent DNA synthesis assay, 10 min; Potency, µM (top dose mostly 107 µM), most hits filed as inhibitors; 0.53% of 400,000 active
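Kinetic fluorescence screen: compound preincubated 15 min RT with 10 nM enzyme; 50 nM substrate (final) initiates; reads at 0/10 min.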
Pol eta inh – blocks human DNA polymerase eta activity | Q9Y253 | recombinant Pol eta, fluorescent DNA replication assay | Potency, µM (doses to about 114 µM), hits mostly inhibitors | 1.2% of 390,000 active
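Fluorescent replication assay: 50 nM final substrate added after a 15 min room-temperature compound preincubation with 10 nM enzyme. Signal taken at 0 min and again at 10 min.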
PGK inhibitor – inhibitors of T. brucei phosphoglycerate kinase; P07378; PGK/GAPDH coupled, Kinase-Glo luminescence, 60 min; Potency, µM (doses to about 57.5 µM), most hits filed as inhibitors; 0.043% of 380,000 active; AID 602233; further: nearly all actives have a fitted effect of over 60% in size
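Luminescent ATP detection (Kinase-Glo Plus) follows a 60-minute room-temperature incubation, with wells lacking PGK as controls. Buffer: 100 mM TEA (pH 7.6), 5 mM MgCl2, 0.01% Tween-20. Coupling enzyme GAPDH (100 nM final) supplies unstable 1,3-BPG in-well.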
POLI inh – blocks human DNA polymerase iota activity | Q9UNA4 | Pol iota fluorescent replication assay, 10 min | Potency, µM (doses to about 115 µM), hits mostly inhibitors | 1% of 390,000 active | AID 588590
Target sequence (Q9UNA4 whole entry, looked up): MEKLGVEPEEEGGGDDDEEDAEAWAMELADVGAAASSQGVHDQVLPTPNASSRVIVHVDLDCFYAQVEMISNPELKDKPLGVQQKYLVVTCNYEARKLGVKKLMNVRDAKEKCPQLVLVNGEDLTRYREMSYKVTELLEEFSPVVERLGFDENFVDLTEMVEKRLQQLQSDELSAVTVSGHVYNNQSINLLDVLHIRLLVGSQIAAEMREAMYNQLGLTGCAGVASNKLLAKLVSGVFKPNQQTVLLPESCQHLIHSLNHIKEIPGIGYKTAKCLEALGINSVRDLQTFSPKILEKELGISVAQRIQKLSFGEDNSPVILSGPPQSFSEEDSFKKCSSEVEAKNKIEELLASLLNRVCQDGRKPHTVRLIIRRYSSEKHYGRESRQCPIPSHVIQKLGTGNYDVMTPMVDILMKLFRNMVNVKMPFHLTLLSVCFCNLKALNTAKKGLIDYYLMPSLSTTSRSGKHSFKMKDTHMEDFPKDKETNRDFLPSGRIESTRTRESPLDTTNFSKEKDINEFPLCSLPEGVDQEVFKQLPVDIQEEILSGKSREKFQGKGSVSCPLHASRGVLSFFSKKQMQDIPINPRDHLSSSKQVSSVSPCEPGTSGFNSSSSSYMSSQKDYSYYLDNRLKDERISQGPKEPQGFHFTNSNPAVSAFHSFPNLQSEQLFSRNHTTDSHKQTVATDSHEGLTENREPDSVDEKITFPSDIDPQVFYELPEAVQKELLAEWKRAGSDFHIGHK
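Fluorescent replication assay read twice, at 0 min and 10 min after adding 50 nM (final) substrate. Enzyme (10 nM) and compounds were first incubated 15 min at room temperature; enzyme-free buffer wells were negative controls.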
Pol beta inh – inhibitors of human DNA polymerase beta | AID 485314 | 1.3% of 340,000 active | Pol beta primer extension/strand displacement, fluorescence kinetic | P06746 | Potency, µM (top dose mostly 114 µM), most hits filed as inhibitors
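Enzyme-only controls used 10 nM Pol beta; buffer lacking enzyme served as negative control. Compound preincubated 15 min, then 50 nM substrate added; 0 and 10 min reads at room temperature.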
Each line names hits and unclear results; the compound was inactive in the other large screens. The list is not random: actives were taken first. Their share in the collection is about 2.4%. The call rests on the fitted dose curve; in most records, active means well fitted curve in the direction sought with a large enough effect; inconclusive means small, poorly fitted or top-dose-only effect, or another doubt; inactive means no such curve, though single readings can be large; an effect the other way counts as inactive or inconclusive.

Cc1nc2c(C(=O)NCCc3ccccc3)c[nH]n2c(=O)c1Cl	none
COC(=O)Cc1ccc(NC(=O)c2ccc3c(c2)C(=O)N(Cc2ccco2)C3=O)cc1	none
CC1(C)OC(=O)C2(Cc3ccccc3N3CCCC32)C(=O)O1 (configuration not stated)	Pol kappa inh inconclusive, POLI inh 79.4µM (no result: Pol eta inh, PGK inhibitor, Pol beta inh)
Cc1ccc(S(=O)(=O)Nc2cc(Br)cc3cccnc23)cc1	POLI inh inconclusive (no result: Pol eta inh, PGK inhibitor, Pol beta inh)
COc1ccccc1CNC(=O)c1ccc(CSc2nc3ccncc3n2Cc2cccc(F)c2)cc1	none
C#C[C@]1(O)CC[C@H]2C3CCC4=Cc5oncc5CC4(C)C3CCC21C (some centres not stated)	POLI inh inconclusive (no result: FEN1 inhibitor, Pol kappa inh, PGK inhibitor)
Cc1ccc(CNC(=O)c2c[nH]n3c(=O)c(Cc4ccc(F)cc4Cl)c(C)nc23)cc1	FEN1 inhibitor inconclusive, Pol kappa inh inconclusive, Pol eta inh 70.8µM, POLI inh inconclusive, Pol beta inh 50.1µM
COc1cccc2cc(C(=O)CS(=O)(=O)c3ccc(C(C)(C)C)cc3)c(=O)oc12	Pol eta inh 89µM, Pol beta inh inconclusive
Cc1nnc(N/N=C/c2cc([N+](=O)[O-])c(N3CCC(C)CC3)cc2N2CCC(C)CC2)n1N	POLI inh 4µM
Cc1cc2nc(-c3ccc(SCc4ccccc4C#N)nc3)[nH]c2cc1C	POLI inh inconclusive
COc1ccc2ccccc2c1/C=N/Nc1ccc(Cl)c(C(=O)O)c1	Pol kappa inh inconclusive, Pol eta inh 45µM, POLI inh inconclusive
C=CCC(O)[C@H](Cc1cnc2ccccc2c1)[C@H](/C=C/CCCC)c1ccccc1 (some centres not stated)	none (no result: Pol eta inh, PGK inhibitor, Pol beta inh)
Cc1ccc(NC(=S)NNc2ccc([N+](=O)[O-])cc2S(=O)(=O)Nc2ccccc2C(=O)O)cc1C	Pol eta inh 28µM, Pol beta inh inconclusive
CO[C@@]1(NC(=O)Cc2cccs2)C(=O)N2C(C(=O)O)=C(COC(N)=O)CS[C@@H]21	Pol kappa inh inconclusive, Pol eta inh inconclusive, POLI inh inconclusive, Pol beta inh 13µM
COc1cccc2c(C)cc3nnc(SCC(=O)Nc4ccc(C)cc4)n3c12	none
CO/N=C(/C(=O)N[C@@H]1C(=O)N2C(C(=O)O)=CCS[C@H]12)c1csc(N)n1	none (no result: FEN1 inhibitor, Pol eta inh, PGK inhibitor, POLI inh, Pol beta inh)
O=C(Nc1nnc(SCc2ccc(F)cc2)s1)C1Cc2ccccc2CN1C(=O)c1ccco1 (configuration not stated)	Pol kappa inh inconclusive, Pol eta inh 22µM, POLI inh inconclusive
COc1ccc(C2CC(=O)N3CN(Cc4ccco4)CSC3=C2C#N)cc1 (configuration not stated)	POLI inh inconclusive, Pol beta inh inconclusive
CC[C@H](C)[C@H](NC(=O)[C@H](CCCN=C(N)N)NC(=O)[C@H](CCCN=C(N)N)NC(=O)[C@H](CC(C)C)NC(=O)[C@H](Cc1ccccc1)NC(=O)CNC(=O)CN)C(=O)N[C@@H](CCCN=C(N)N)C(=O)N1CCC[C@H]1C(=O)N[C@@H](CCCCN)C(=O)N[C@@H](CC(C)C)C(=O)N[C@@H](CCCCN)C(=O)O	none (no result: FEN1 inhibitor, Pol eta inh, PGK inhibitor, POLI inh, Pol beta inh)
COc1ccccc1CNC(=O)COC(=O)c1cc2ccccc2o1	none (no result: Pol beta inh)
COc1ccc(-c2n[nH]c(C(F)(F)F)c2-c2cc3ccccc3o2)c(O)c1	POLI inh 79.4µM (no result: PGK inhibitor)
COc1cc(/C=N/Nc2nc3ccccc3s2)cc([N+](=O)[O-])c1O	FEN1 inhibitor 45µM, Pol eta inh 56µM, PGK inhibitor inconclusive, Pol beta inh 22µM
CCOc1ccc(CNC(=O)c2cc3c(=O)n(Cc4cccs4)ccc3nc2C)cc1	POLI inh inconclusive, Pol beta inh 12.6µM
CCC(C=C[C@@H]1OC(=O)C=C[C@H]1C)=C[C@H](C)CC=CC(C)=C[C@@H](C)C(=O)[C@@H](C)[C@H](O)[C@@H](C)CC(C)=CC(=O)O	none (no result: FEN1 inhibitor, Pol eta inh, PGK inhibitor, POLI inh, Pol beta inh)
OC[C@H]1NC[C@H](O)[C@@H](O)[C@H]1O	none (no result: FEN1 inhibitor, Pol eta inh, PGK inhibitor, POLI inh, Pol beta inh)
CSc1nc(SCC(N)=O)c2c3c(sc2n1)CN(C)CC3	FEN1 inhibitor 50µM, Pol eta inh inconclusive, POLI inh inconclusive, Pol beta inh inconclusive
CCn1nc(C(=O)Nc2ccc(S(=O)(=O)Nc3nccs3)cc2)c2ccccc2c1=O	Pol eta inh inconclusive
COC(=O)C1=C(C)N(c2ccc(C)c(C)c2)/C(=C/c2ccco2)C1=O	POLI inh inconclusive, Pol beta inh 22µM
CC1=Nc2ccccc2/C1=C\c1nc(-c2ccc(C(F)(F)F)cc2)oc1O	POLI inh 8.91µM
Cc1ccc(CNCc2cn[nH]c2-c2ccc(C)cc2)cc1	none (no result: Pol eta inh, PGK inhibitor, Pol beta inh)
Oc1c(C(c2ccccc2)N2CCOCC2)sc2nc(-c3ccco3)nn12 (configuration not stated)	none
Cc1nc2c(C(=O)NCCc3ccc(Cl)cc3)c[nH]n2c(=O)c1Cc1ccccc1F	FEN1 inhibitor inconclusive, Pol eta inh inconclusive, POLI inh 70.8µM, Pol beta inh inconclusive
CCN(CC)c1ccc(/C=C/c2cc(Cl)nc3ccccc23)cc1	none (no result: Pol eta inh, PGK inhibitor, Pol beta inh)
CC(=O)OCC1OC(n2cc(F)c(=O)[nH]c2=O)C(OC(C)=O)C1OC(C)=O (configuration not stated)	PGK inhibitor inconclusive (no result: Pol beta inh)
CC(CCc1ccc(O)cc1)NCCc1ccc(O)c(O)c1 (configuration not stated)	none
CC1(C)Cc2c(C#N)c(N3CCN(C(=O)c4ccccc4Cl)CC3)nc(-c3ccco3)c2CS1	Pol kappa inh 79µM, Pol eta inh 10µM, POLI inh inconclusive, Pol beta inh 20µM
COc1ccc(O)c(/C=N/NC(=O)c2ccc(N3CCCC3=O)cc2)c1	POLI inh inconclusive, Pol beta inh 10µM
COc1ccc(C(c2c(C)[nH]n(-c3ccccc3)c2=O)c2c(C)[nH]n(-c3ccccc3)c2=O)cc1OC	FEN1 inhibitor inconclusive, POLI inh 1.3µM
Cc1sc(C(C2C(=O)CC(C)(C)CC2=O)C2C(=O)CC(C)(C)CC2=O)cc1[N+](=O)[O-]	FEN1 inhibitor inconclusive, POLI inh 16µM (no result: PGK inhibitor)
CC(C)c1ccc(NC(=O)C[n+]2ccn(C3=C([O-])c4ccccc4C3=O)c2)cc1	Pol eta inh 79.4µM, POLI inh inconclusive, Pol beta inh inconclusive
CCCCC1=CC2=C(c3ccco3)C(=O)C(C)(OC(=O)c3ccc(OC)cc3)C(=O)C2=CN1CC(C)C (configuration not stated)	none
C#CCNC(=O)C1=C[C@@H](c2ccc(C#C)cc2)C[C@@H](OCCCCO)O1	FEN1 inhibitor inconclusive, Pol kappa inh inconclusive, Pol eta inh 25µM, POLI inh 50µM (no result: Pol beta inh)
Cc1ccc(CSC2=Nc3ccccc3C3=NC(CCC(=O)NCc4ccco4)C(=O)N23)cc1 (configuration not stated)	none
CC(=O)Nc1cccc(NC(=O)Cc2csc(COc3cccc(C)c3)n2)c1	none
COc1cccc(-n2c(C)nc3c(cnn3-c3ccc(C)cc3)c2=O)c1	none
O=C1CCNc2cc3ccccc3cc21	Pol eta inh inconclusive, Pol beta inh 25.1µM
COc1ccccc1C(=O)Nc1nnc(SCc2cc(=O)c3cc(Cl)ccc3[nH]2)s1	Pol beta inh 4µM
CCOC(=O)c1ccc(NC(=O)Cc2ccc(-n3c(CC)nc4cccnc43)cc2)cc1	none
CS(=O)(=O)c1ccc(Cl)c(NC(=O)C2CC(=O)N(Cc3ccco3)C2)c1 (configuration not stated)	Pol kappa inh inconclusive, POLI inh 79µM (no result: Pol beta inh)
CCc1cccc2c1NC(=O)[C@]21[C@@H]2C(=O)N(Cc3ccccc3)C(=O)[C@@H]2[C@@H]2CCCN21	Pol eta inh 22.4µM, POLI inh inconclusive, Pol beta inh inconclusive
COC(=O)c1ccc(S(=O)(=O)N2CCCCCC2)cc1	none
CN(c1ccc(-c2csc(NC(=O)C3CC(=O)N(Cc4ccco4)C3)n2)cc1)S(C)(=O)=O (configuration not stated)	Pol kappa inh inconclusive, Pol eta inh 50µM, POLI inh 45µM (no result: Pol beta inh)
Cc1coc2c1C(=O)C(=O)c1c-2ccc2c1CCCC2(C)C	FEN1 inhibitor inconclusive, Pol kappa inh inconclusive, Pol eta inh 89µM, POLI inh inconclusive, Pol beta inh 22µM
COc1cccc2c1C(=O)c1c(O)c3c(c(O)c1C2=O)C[C@@](O)(C(=O)CO)C[C@@H]3OC1C[C@@H](N)[C@H](O)[C@H](C)O1 (some centres not stated)	Pol kappa inh 18µM (no result: FEN1 inhibitor, Pol eta inh, PGK inhibitor, POLI inh, Pol beta inh)
